ELG1 repair inh: qHTS screen for small molecules that inhibit ELG1-dependent DNA repair in human embryonic kidney (HEK293T) cells expressing luciferase-tagged ELG1. HEK293T ELG1-luciferase reporter, luminescence, 16 h; DNA damage induced by 5-fluorouridine. Potency, µM (doses to about 46.1 µM), for the others: at the top dose activity change, negative = inhibition, actives largely listed as inhibitors. 2.3% of 330,000 active. AID 504467, 2011; note: potency is the fitted concentration of half-maximal effect; nearly all actives have a fitted effect of over 55% in size
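DMSO vehicle served as the neutral condition. Each well held 2,000 cells given 5-fluorouridine plus compound; after 16 hr at 37 °C/5% CO2, ONE-Glo was added and luciferase measured 30 min later.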
TDP1 cell CPT: qHTS for Inhibitors of human tyrosyl-DNA phosphodiesterase 1 (TDP1): qHTS in cells in presence of CPT | chicken DT40 Tdp1-/-;hTDP1 cells + 20 nM CPT, ATP luminescence, 48 h | Potency, µM (titrated, usually from 46.2 µM), without a hit: at the highest dose activity change, negative = growth inhibition, most hits filed as inhibitors | 12% of 420,000 active | AID 686979, 2013; note: potency is the fitted concentration of half-maximal effect; nearly all actives have a fitted effect of over 55% in size
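Cell growth measured by CellTiter-Glo luminescence after a minimum 48 h, 37 C compound exposure with 20 nM CPT in Tdp1-knockout DT40 cells stably expressing hTDP1, seeded 400/well; qHTS titration format.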
IL1B secr inh: qHTS for Inhibitors of Inflammasome Signaling: IL-1-beta AlphaLISA Primary Screen. THP-1 LPS/ATP IL-1B secretion, AlphaLISA, 16 h; hits give low values. activity change, % at 57.5 µM. 4.7% of 360,000 active. AID 743279, 2014; in the data active = activity change below about -50%; inconclusive = mostly about -30% to -49%
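THP-1 cells pretreated 1 hr with compounds (up to 57.5 uM final), then stimulated with LPS (250 ng/mL final) plus ATP (1.25 mM final); secreted IL-1B measured by AlphaLISA after 16 hr, decreased signal indicating inhibition.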
HT1080 IDH1KD tx: qHTS for induction of synthetic lethality in tumor cells producing 2HG: qHTS for the HT-1080-IDH1KD cell line; Potency, µM (series often up to 46.1 µM), for the others: top-dose activity, negative = toxicity, hits mostly cytotoxic; AID 686971, 2013; HT-1080 IDH1 knockdown viability, ATP luminescence, 48 h; 2% of 360,000 active;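 note: potency is the fitted concentration of half-maximal effect; 0% = DMSO wells and -100% = cell-free medium wells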
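Assay cells: HT-1080 with IDH1 knockdown, 750 per well, RPMI/5% FBS. Exposure: 48 h at 37 °C following 2 h pre-incubation. Read: CellTiter-Glo luminescence; fitted concentration-response, curve class assigned.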
HT1080-NT tox: qHTS for induction of synthetic lethality in tumor cells producing 2HG: qHTS for the HT-1080-NT fibrosarcoma cell line; HT-1080-NT fibrosarcoma viability, CellTiter-Glo ATP luminescence, 48 h; Potency, µM (series often up to 46.1 µM), for inactives: top-dose activity, negative = less viability, most hits filed as cytotoxic; 1.6% of 360,000 active; AID 686970, 2013;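 note: NT is the 2HG producing partner of a matched IDH1 knockdown line; potency is the fitted concentration of half-maximal effect; 0% = DMSO-treated cells and -100% = media-only wells without cells; nearly all actives have a fitted effect of over 55% in size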
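Viability of the 2HG-overproducing fibrosarcoma line after 48 hours of compound exposure at 37 degrees C was determined by luminescence with CellTiter-Glo, and concentration-effect curves were then fitted and categorized.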
DT40 TDP1 no CPT: qHTS for Inhibitors of human tyrosyl-DNA phosphodiesterase 1 (TDP1): qHTS in cells in absence of CPT; DT40 Tdp1-/- hTDP1 cells, no CPT, ATP luminescence, 48 h; Potency, µM (doses to about 46.2 µM), for inactives: at the top dose activity change, negative = growth inhibition, usual class: inhibitors; 15% of 420,000 active; AID 686978, 2013; note: potency is the fitted concentration of half-maximal effect; nearly all actives have a fitted effect of over 55% in size
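Cells were dispensed at 400 per well, compounds added by pin tool, plates incubated ≥48 hr at 37 °C, then CellTiter-Glo added for 30 min at room temperature before luminescence reading. Line: DT40 Tdp1-/- complemented with hTDP1; camptothecin omitted.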
The depositor's hits bear a star; ? = inconclusive; nt = no result shown; [ ] = remark or other dose. Sampled rows, rich in hits. Any-hit rate of the full collection: about 19%. Unless noted, calls come from the whole dose curve; as a rule, active = well fitted curve in the direction sought with a large enough effect; inconclusive = small, poorly fitted or top-dose-only effect, or another doubt; inactive = no such curve, though single readings can be large; an effect the other way counts as inactive or inconclusive. Unless noted, % is set by controls: 0 for no effect and ±100 for the full control effect.

SMILES	ELG1 repair inh	TDP1 cell CPT	IL1B secr inh	HT1080 IDH1KD tx	HT1080-NT tox	DT40 TDP1 no CPT
COc1cc(C(=O)NCCOc2cc(C)cc(C)c2)cc(OC)c1OC	?	4.11µM*	27.1	7.31µM*	11.6µM*	2.91µM*
COc1ccccc1N1CCN(C(=O)c2cn(C)c3ccc(S(=O)(=O)N(C)C4CCCCC4)cc3c2=O)CC1	nt	-27.1%	nt	nt	nt	?
CNC(=O)c1cccc(NC(=O)CCCNC(=O)c2ccc(Cl)cc2)c1	?	11.5%	90.1	13.0%	24.2%	-10.9%
COc1ccc(OC)c(C(c2nnnn2C2CCCC2)N2CCN(c3ccccc3)CC2)c1 (stereo unspecified)	-11.1%	?	-17.4	-6.5%	-3.0%	20.6µM*
CCC(c1nnnn1-c1c(C)cccc1C)N1CCN(CCN2CCOCC2)CC1 (stereo unspecified)	nt	-7.5%	12.4	0.7%	9.8%	-15.6%
CCc1cccc(NC(=O)Cn2nc3c4cc(F)ccc4n(Cc4cccc(C)c4)cc-3c2=O)c1	nt	-3.6%	nt	nt	nt	-6.1%
Cc1c(-c2nc(N)nc(Nc3ccccc3F)n2)oc2ccccc12	?	?	-17.6	-2.4%	-2.5%	18.4µM*
COc1ccc(C(=O)NCC(=O)OCCOc2ccc(Cl)cc2)cc1OC	-10.0%	-0.3%	-55.9*	1.2%	-2.5%	-12.8%
CN1CCN(C(c2ccc(F)cc2)c2ccc3cccnc3c2O)CC1 (stereo unspecified)	nt	3.5%	-8.2	0.2%	1.6%	-6.2%
CCOc1cc(C2NN=C(c3ccccc3)S2)ccc1OCc1ccccc1Cl (stereo unspecified)	?	?	48.8	-6.8%	2.9%	16.4µM*
COC(=O)c1c(NC(=O)c2nc(SCc3cccc(C)c3)ncc2Cl)sc2c1CCCC2	nt	-20.1%	nt	nt	nt	-2.8%
O=C(C1=C[C@@H](c2ccccc2)C[C@@H](OCCCCO)O1)N1CCN(Cc2ccc3c(c2)OCO3)CC1	-27.5%	?	-1.4	7.8%	3.6%	?
Cc1ccnc(NC(=O)C2CCN(S(=O)(=O)c3cccc4nsnc34)CC2)c1	?	-5.7%	-53.1*	4.2%	0.6%	-7.3%
O=C(NCC1CCOCC1)c1cc(COc2cccc(C(F)(F)F)c2)on1	16.4µM*	?	-15.1	?	-12.2%	?
Cc1cc(C)cc(NC(=O)CSc2nc3c(oc4ccccc43)c(=O)n2-c2ccccc2)c1	?	-16.0%	-14.3	0.4%	11.9%	?
CCc1ccccc1NC(=O)c1ccc(CN2CCC(Cc3ccccc3)CC2)cc1	-13.2%	?	-79.5*	?	20.6µM*	?
CCOC(=O)C1=C(N)OC(CCl)=C(C#N)C1c1ccsc1 (stereo unspecified)	11.3%	2.06µM*	-1.6	2.0%	3.9%	2.59µM*
Cc1ccc(C)n1-c1cccc(C(=O)Nc2ccccc2)c1	?	?	0.0	-2.3%	-9.0%	14.6µM*
C=CCN1C(=O)C2(NNc3ccccc3O2)c2ccccc21 (stereo unspecified)	8.2%	6.51µM*	8.0	?	?	8.2µM*
COc1ccc(C(=O)NCCOc2cccc(Oc3ccccc3)c2)cc1OC	?	?	0.0	-7.2%	-6.4%	11.6µM*
CON(c1nc(Cl)nc(N(C)C)n1)S(=O)(=O)c1ccc(C)cc1	?	-5.7%	-63.1*	?	-15.6%	16.4µM*
O=C(Nc1cccc(Cl)c1)c1cc2c(=O)[nH]c3ccccc3c2s1	nt	-1.4%	nt	nt	nt	-17.5%
CCN(CC)C(=O)C1=C(C)N(Cc2ccc(C(C)(C)C)cc2)C(=O)C(CC(=O)NC2CCCCC2)C1 (stereo unspecified)	nt	14.6µM*	-25.8	-1.7%	-6.1%	11.6µM*
O=C(COc1ccc(C(=O)c2ccccc2)cc1)NC1CCCCCC1	?	25.9µM*	-0.2	-2.2%	4.5%	16.4µM*
COc1cc2nc(N(C)C)c(CNCc3nonc3C)cc2c(OC)c1OC	nt	4.8%[9.04 µM]	nt	nt	nt	-13.4%
SMILES	ELG1 repair inh	TDP1 cell CPT	IL1B secr inh	HT1080 IDH1KD tx	HT1080-NT tox	DT40 TDP1 no CPT
O=C(COc1ccc(Cl)cc1)NCCc1csc(-c2ccc(C(F)(F)F)cc2)n1	nt	?	nt	nt	nt	23.1µM*
O=C(c1ccc2c(c1)N(Cc1ccc(F)cc1)CCS2)N1CCOCC1	7.6%	?	28.2	-0.6%	-0.2%	?
COc1cc2c(cc1OC)[C@@H](NC(=O)CCc1ccccc1)[C@H](OCc1ccccc1)C2	?	10.3µM*	-20.6	-12.3%	-0.4%	?
Cc1ccccc1CN1[C@@H](CC2CCCCC2)COCCS1(=O)=O	1.7%	?	-3.5	-14.2%	-7.8%	12.6µM*
C#CCOc1nc2c(c(=O)n(C)c(=O)n2C)n1Cc1ccccc1	18.3µM*	11.6µM*	0.0	-8.8%	-11.6%	11.6µM*
Cc1cnc(NC(=O)Cc2cccs2)s1	?	?	-2.4	5.8%	9.9%	?
COc1ccc(OC)c(NC(=O)C2(C)CCN2CCOc2ccccc2)c1 (stereo unspecified)	nt	23.1µM*	5.1	0.0%	-9.0%	?
CCOCCCNC(=O)c1cn(C)c2ccc(S(=O)(=O)N3CCCCC3)cc2c1=O	-4.2%	-3.6%	0.7	16.3%	-3.7%	17.3%
COCc1c(C(=O)N/N=C/c2ccc(C)o2)nnn1-c1nonc1N	7.4%	-2.2%	-3.4	13.3%	22.4%	7.7%
O=C(O)CCn1cnc2onc(-c3cc(F)cc(F)c3)c2c1=O	nt	1.5%	nt	nt	nt	5.1%
O=c1c2ccccc2sn1-c1ccc(F)cc1	9.5%	3.26µM*	-108.6*	-17.9%	?	3.66µM*
COc1ccc(Nc2nc(N)c3cc(OC)c(OC)cc3n2)cc1	nt	?	nt	nt	nt	18.4µM*
CN(CC(=O)Nc1cccc(F)c1)CC(=O)Nc1cccc(S(=O)(=O)N2CCCCCC2)c1	?	16.4µM*	?	-11.8%	-12.0%	16.4µM*

Screening data as filed in PubChem BioAssay.
